Results as given in PubChem BioAssay (NCI).
About 79,000 compounds went through this panel and 15% of them were active in at least one assay; those are over-represented in the sample as a whole. Values without a mark were called inactive. Activity calls are given as the source filed them. Rule as the data show it: active = growth inhibition above about 70%; inactive = the rest. *1 amine or outer side, *2 acyl side, *3 side chain or, on linkers, in order; H or OH if unused. Where a SMILES comes first, the peptide text is derived from it. Bridges are numbered along the chain shown (N, C = ends). Roman numbers before positions name the chains, in order. [ ]: non-standard residue; d: D form. Actinocin(9to1) = Cc1c2oc3c(C)ccc(C(=O)[*:1])c3nc-2c(C(=O)[*:2])c(N)c1=O; NMeF = CN[CH](Cc1ccccc1)C(=O)O; Sar = CNCC(=O)O

Experiments:
[1] = NCI Yeast Anticancer Drug Screen. Data for the rad50 strain (AID 155);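 also: 0% = growth of vehicle-only cultures of the same strain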; conditions: S. cerevisiae rad50 strain growth inhibition; at 50.0 µM; hits give high values
In short: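 Vehicle-treated cultures provide the reference for the growth inhibition reported for compound-exposed, repair-deficient yeast.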

[2] = NCI Yeast Anticancer Drug Screen. Data for the mec2-1 strain (AID 157); conditions: S. cerevisiae mec2-1 strain, at 50.0 µM, hits give high values
In short: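 Compounds were applied to mec2-1 yeast cells. Their growth was then compared with that of vehicle-treated cultures to give growth inhibition.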

[3] = NCI Yeast Anticancer Drug Screen. Data for the sgs1 mgt1 strain (AID 161);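 also: 0% = growth of cultures given vehicle only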; conditions: S. cerevisiae sgs1 mgt1 strain, at 50.0 µM, hits give high values
In short: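 Growth of a repair-deficient yeast mutant was monitored after compound treatment and expressed as inhibition relative to vehicle-treated cultures.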

[4] = NCI Yeast Anticancer Drug Screen. Data for the cln2 rad14 strain (AID 165);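 also: 0% = growth equal to vehicle treated cultures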; conditions: S. cerevisiae cln2 rad14 strain, at 50.0 µM, hits give high values
In short: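 Strain: cln2 rad14 yeast, altered in cell cycle control and DNA damage repair. Read-out: growth inhibition vs vehicle.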

[5] = NCI Yeast Anticancer Drug Screen. Data for the bub3 strain (AID 167); conditions: S. cerevisiae bub3 mutant strain, at 50.0 µM, hits give high values
In short: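 Mutant yeast screening strain plus compound; vehicle-treated cultures serve as the 0% inhibition reference.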

[6] = NCI Yeast Anticancer Drug Screen. Data for the mlh1 rad18 strain (AID 175); conditions: S. cerevisiae mlh1 rad18 strain growth inhibition; at 50.0 µM; hits give high values
In short: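 A repair-deficient yeast strain is exposed to test compound, and growth is scored relative to vehicle-treated controls.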

| SMILES | growth inhibition [1] | growth inhibition [2] | growth inhibition [3] | growth inhibition [4] | growth inhibition [5] | growth inhibition [6] |
| --- | --- | --- | --- | --- | --- | --- |
| O=C1COCC(=O)N1 | 7.35% | -22% | 8.85% | -1.95% | 0.05% | -0.2% |
| CCN(CC)C1CS(=O)(=O)OC2=C1CSCC2 (stereo not given) | -2.4% | 19.1% | 11.3% | 3.75% | 4.35% | -31.5% |
| COc1cc(CN2CCN(CCO)CC2)c(O)c(CN2CCN(CCO)CC2)c1 | -2% | 1.55% | -23.4% | -6.9% | -5.45% | 6.9% |
| CC(C)CCCC(C)C1CCC2C3CC=C4CCCCC4(C)C3CCC12C (stereo not given) | -22.4% | -4.25% | -3.85% | -5.45% | -5.05% | -23.6% |
| CCOC(=O)C1CCN(S(=O)(=O)c2ccccc2)CC1 | 3.4% | -7.3% | 11.8% | -38.1% | 18.6% | -6.15% |
| O=c1[nH]ncn2nc3ccccc3c12 | 3% | 10.2% | -2.5% | -53.1% | -1.3% | 8.15% |
| Cc1ccc(NC(=O)C2CCN(C)CC2)cc1 | -14.3% | -15% | -16.7% | -23.4% | -8.7% | 7.85% |
| CCOC(=O)C1Cc2cc(C)c(C)cc2N(C)C1=O (stereo not given) | 7.6% | -10.2% | 5.9% | -22.5% | 22.1% | -3.6% |
| O=C(Nc1cccc([N+](=O)[O-])c1)c1ccccc1Cl | -0.65% | 16.1% | 1.85% | 0.8% | 12.9% | 8.75% |
| CC(C(=O)c1ccccc1)N(C)c1ccccc1 (stereo not given) | 12.7% | -5.35% | -3.1% | -36.8% | -26% | -1.65% |
| c1ccc(-c2nc3ncncc3[nH]2)cc1 | 7% | -10.3% | -7.65% | -13.8% | -3.45% | -5.6% |
| COc1ccc2[nH]cc(CC(N)=O)c2c1 | -25.8% | -28.8% | -39.4% | 12.7% | -41.4% | -19.5% |
| Brc1nc(-[n+]2ccccc2)[n-]c1Br | -0.75% | 3.75% | -13.9% | -60.5% | 1.5% | 1.4% |
| Cc1ccc(C2=Nn3c(nc4sc5c(c4c3=O)CCCC5)SC2)cc1 | -25.7% | -19.4% | -39.1% | -5.9% | -27.4% | -21.8% |
| CCCCn1c(=S)[nH]c2c(=O)n(C)c(=O)n(C)c21 | 4.95% | 4.3% | 7.55% | -14.4% | -7.35% | 4% |
| Cc1cc(Br)c(NC(=O)c2c(-c3c(Cl)cccc3Cl)noc2C)c(Br)c1 | -3.35% | -16.3% | -8.15% | 4.9% | -11.7% | 4.9% |
| C=C1C(=O)OC2/C=C(\C)C(=O)CC3OC(C)(C)OC3(C)CC(OC(=O)/C(C)=C/C)C12 (stereo not given) | 15.4% | -14% | 16.6% | 9.6% | -16.2% | -30.6% |
| O=[N+]([O-])c1cc(Br)cc2c1[nH]c1nc3ccc(C(F)(F)F)cc3nc12 | 45.5% | -17.9% | 8.1% | 17.4% | -2.2% | -3.55% |
| CCO[C@H]1c2cc3c(cc2[C@@H](c2cc(OC)c(OC)c(OC)c2)[C@H]2C(=O)OC[C@@H]21)OCO3 | 11.4% | 6.25% | 26.9% | 28.7% | 12.7% | 24.9% |
| COc1cccc(N2C(=O)CC(=P(c3ccccc3)(c3ccccc3)c3ccccc3)C2=O)c1 | 40% | 20.6% | 23.9% | -21.7% | -7.9% | 13.4% |

| SMILES | growth inhibition [1] | growth inhibition [2] | growth inhibition [3] | growth inhibition [4] | growth inhibition [5] | growth inhibition [6] |
| --- | --- | --- | --- | --- | --- | --- |
| CC(C)COC(=O)c1cc(O)[nH]c(=O)c1 | -19.6% | -7.8% | 1.75% | -40.1% | -15.5% | -6.8% |
| NC(=O)c1cn(Cc2ccccc2)c(=O)n1Cc1ccccc1 | 9.75% | 18.2% | -3.2% | 9.45% | 23.8% | 11.7% |
| COc1ccc(C=O)c(NC(=O)C(C)(C)C)c1 | 37.4% | 23.9% | 9.8% | 1.7% | 23.2% | -13.7% |
| C#CCC1(C(=O)OCC)C(=O)c2ccccc2N(C)C1=O (stereo not given) | 16.9% | 1.55% | 31.1% | 11.4% | 14% | 6.95% |
| O=S(CCO)c1ccc(Cl)cc1 (stereo not given) | -26.1% | -20.1% | -21.2% | -55.5% | 2.75% | -23.9% |
| Cc1ccc(-c2nc(SCc3ccc(Cl)cc3)[nH]c(=O)c2CCO)cc1 | 55.5% | 14.3% | 38.8% | 34.4% | 47.7% | 32.2% |
| CCOCCOCCOc1c(Cl)cc(Cl)cc1Cl | -6.65% | 1.9% | -7.35% | -46% | 30.2% | -21.6% |
| Nc1nc(Cl)nc(Cl)n1 | -53.7% | -59.5% | -33% | 3.75% | -52.4% | -12.2% |
| COc1ccc(N2C(=O)c3c(c4[nH]c5ccccc5c4c4ccc(C(C)(C)C)cc34)C2=O)cc1 | 5.5% | -1.2% | 22.6% | 19.6% | -10.3% | -2.2% |
| COC1OCC2OC3(CCCCC3)OC2C1SCc1ccccc1 (stereo not given) | 8.05% | -9.85% | 10.8% | -7.4% | -10.4% | -5.25% |
| Brc1ccc(N=C2NN=CC2(c2ccccc2)c2ccccc2)cc1 | 25.6% | 1.75% | 6.75% | 4.85% | 19.6% | -1.15% |
| COc1ccc2c3c(c(C(=O)O)oc13)CCC2 | 3.85% | -3.05% | -3.8% | -5.8% | -15.3% | 16.8% |
| Cc1c2oc3c(C)ccc(C(=O)NC4C(=O)NC(C(C)C)C(=O)N5CCCC5C(=O)N(C)CC(=O)N(C)C(Cc5ccccc5)C(=O)OC4C)c3nc-2c(C(=O)NC2C(=O)NC(C(C)C)C(=O)N3CCCC3C(=O)N(C)CC(=O)N(C)C(Cc3ccccc3)C(=O)OC2C)c(N)c1=O (stereo not given) (I: TVP[Sar][NMeF] / II: TVP[Sar][NMeF]; ester I:1-I:C, II:1-II:C; linker I:N-II:N via Actinocin(9to1); configuration not given here) | -0.6% | 6.05% | -12.7% | 2.15% | -23.6% | -27.4% |
| Cc1c(/C=N/O)nc2ccccc2c1C(=O)O | -15.1% | -9.25% | -6.5% | -24.1% | -3.85% | -28.9% |
| NCCOCC(N)C(=O)O (stereo not given) | -9.3% | -14.4% | -52.4% | -27.1% | -51% | 8.4% |
| O=C(NC1CCCCC1)OCc1c(COC(=O)NC2CCCCC2)c2cccn2c2c1cnn2-c1ccccc1 | 3.7% | 3.4% | -27.6% | 3.1% | -2.95% | 19.1% |
| CC(=O)/C(=C\I)c1ccccc1 | 87.8% (active) | 91.8% (active) | 85.4% (active) | 89.9% (active) | 89.5% (active) | 85.5% (active) |
| O=C1c2ccccc2C(=O)N1N1C(=O)C2C3CCC(O3)C2C1=O (stereo not given) | 12.8% | 0.4% | 12.9% | 15.9% | 17.5% | 9.3% |
| CCCCCCCCCCCCCCCCCCCCc1ccccc1 | 25.9% | 10.3% | 1.2% | 12.7% | -14.2% | 26.4% |
| NC(=O)CCC(NS(=O)(=O)c1ccc(NC(=O)c2ccccc2)cc1)C(=O)O (stereo not given) | 4% | -4.1% | -22.9% | 19.6% | -5.7% | -1.95% |
